The record followed here is the supplement of paper PMC10849652.

The full data set covers some 7,900 targets. This sample favours those with a hit. About 0.6% of all pairs of compound and target were hits. A number with no mark means an inactive call.

Chain of UniProt P14618 (P14618 whole entry, looked up): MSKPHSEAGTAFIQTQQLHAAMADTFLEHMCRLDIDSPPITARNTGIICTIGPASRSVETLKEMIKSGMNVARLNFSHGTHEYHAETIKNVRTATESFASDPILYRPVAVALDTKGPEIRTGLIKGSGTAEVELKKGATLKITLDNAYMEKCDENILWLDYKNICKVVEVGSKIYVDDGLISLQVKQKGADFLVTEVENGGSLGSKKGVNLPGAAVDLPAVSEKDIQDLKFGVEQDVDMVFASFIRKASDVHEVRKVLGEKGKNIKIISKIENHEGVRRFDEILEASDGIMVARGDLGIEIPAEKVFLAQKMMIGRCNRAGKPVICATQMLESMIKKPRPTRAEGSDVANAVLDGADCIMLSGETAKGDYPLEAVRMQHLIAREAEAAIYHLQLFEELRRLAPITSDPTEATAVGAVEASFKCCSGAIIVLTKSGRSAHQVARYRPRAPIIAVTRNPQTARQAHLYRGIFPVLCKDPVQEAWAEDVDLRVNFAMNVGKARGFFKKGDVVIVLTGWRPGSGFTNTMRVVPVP
Chain of UniProt Q9Y5Y5 (Q9Y5Y5 whole entry, looked up): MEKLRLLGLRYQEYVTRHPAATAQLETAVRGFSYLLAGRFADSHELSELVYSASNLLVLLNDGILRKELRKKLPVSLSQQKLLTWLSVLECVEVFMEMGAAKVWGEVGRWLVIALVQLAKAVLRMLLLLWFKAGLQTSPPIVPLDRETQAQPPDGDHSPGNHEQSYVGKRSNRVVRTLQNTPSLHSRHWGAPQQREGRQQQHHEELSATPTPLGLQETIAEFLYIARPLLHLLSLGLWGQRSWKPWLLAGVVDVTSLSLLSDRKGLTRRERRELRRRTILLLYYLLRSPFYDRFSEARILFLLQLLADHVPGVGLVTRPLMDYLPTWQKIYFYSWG
Chain of UniProt Q8N165 (Q8N165 whole entry, looked up): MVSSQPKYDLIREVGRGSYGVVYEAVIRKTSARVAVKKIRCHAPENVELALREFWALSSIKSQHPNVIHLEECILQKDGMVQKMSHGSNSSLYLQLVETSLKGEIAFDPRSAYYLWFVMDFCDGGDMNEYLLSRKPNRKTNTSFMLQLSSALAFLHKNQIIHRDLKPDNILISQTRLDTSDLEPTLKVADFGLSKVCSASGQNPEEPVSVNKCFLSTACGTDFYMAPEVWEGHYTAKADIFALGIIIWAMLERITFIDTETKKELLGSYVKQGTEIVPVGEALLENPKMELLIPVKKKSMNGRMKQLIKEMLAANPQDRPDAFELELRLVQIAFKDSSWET
Chain of UniProt Q14442 (Q14442 whole entry, looked up): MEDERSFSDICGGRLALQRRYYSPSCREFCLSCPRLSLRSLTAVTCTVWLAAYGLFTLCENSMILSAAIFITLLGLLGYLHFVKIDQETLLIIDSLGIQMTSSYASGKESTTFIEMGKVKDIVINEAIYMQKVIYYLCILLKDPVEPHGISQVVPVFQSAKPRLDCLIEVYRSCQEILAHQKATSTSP
Chain of UniProt O60678 (O60678 whole entry, looked up): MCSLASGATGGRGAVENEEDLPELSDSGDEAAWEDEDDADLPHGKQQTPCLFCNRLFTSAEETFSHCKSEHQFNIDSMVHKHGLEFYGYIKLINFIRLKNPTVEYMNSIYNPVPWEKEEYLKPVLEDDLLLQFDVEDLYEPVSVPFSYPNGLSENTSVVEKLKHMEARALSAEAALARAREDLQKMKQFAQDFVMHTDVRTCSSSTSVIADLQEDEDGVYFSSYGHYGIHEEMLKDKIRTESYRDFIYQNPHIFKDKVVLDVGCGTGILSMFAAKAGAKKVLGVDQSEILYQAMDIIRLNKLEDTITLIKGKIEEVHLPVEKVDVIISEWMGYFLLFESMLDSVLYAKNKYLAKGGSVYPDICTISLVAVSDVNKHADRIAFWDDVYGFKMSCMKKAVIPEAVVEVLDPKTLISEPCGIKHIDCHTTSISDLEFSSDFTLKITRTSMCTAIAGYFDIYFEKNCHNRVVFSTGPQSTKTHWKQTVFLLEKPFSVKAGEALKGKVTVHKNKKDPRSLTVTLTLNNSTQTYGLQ
Chain of UniProt P54619 (P54619 whole entry, looked up): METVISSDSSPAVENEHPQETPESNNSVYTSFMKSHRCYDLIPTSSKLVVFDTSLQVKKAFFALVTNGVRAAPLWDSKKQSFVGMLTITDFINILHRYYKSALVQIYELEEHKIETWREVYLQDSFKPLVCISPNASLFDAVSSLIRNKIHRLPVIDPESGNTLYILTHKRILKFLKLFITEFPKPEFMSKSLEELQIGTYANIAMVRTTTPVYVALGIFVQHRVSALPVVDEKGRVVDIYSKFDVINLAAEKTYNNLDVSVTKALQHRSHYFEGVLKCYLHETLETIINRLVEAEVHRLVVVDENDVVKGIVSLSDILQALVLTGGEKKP
Chain of UniProt P28070 (P28070 whole entry, looked up): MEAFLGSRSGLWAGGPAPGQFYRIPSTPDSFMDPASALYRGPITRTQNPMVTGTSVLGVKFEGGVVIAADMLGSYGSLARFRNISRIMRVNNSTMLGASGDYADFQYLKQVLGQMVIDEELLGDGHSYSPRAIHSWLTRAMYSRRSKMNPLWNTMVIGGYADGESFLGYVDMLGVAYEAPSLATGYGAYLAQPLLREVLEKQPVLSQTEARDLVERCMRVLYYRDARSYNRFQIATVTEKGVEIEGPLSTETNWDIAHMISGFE
Chain of UniProt Q9H5K3 (Q9H5K3 whole entry, looked up): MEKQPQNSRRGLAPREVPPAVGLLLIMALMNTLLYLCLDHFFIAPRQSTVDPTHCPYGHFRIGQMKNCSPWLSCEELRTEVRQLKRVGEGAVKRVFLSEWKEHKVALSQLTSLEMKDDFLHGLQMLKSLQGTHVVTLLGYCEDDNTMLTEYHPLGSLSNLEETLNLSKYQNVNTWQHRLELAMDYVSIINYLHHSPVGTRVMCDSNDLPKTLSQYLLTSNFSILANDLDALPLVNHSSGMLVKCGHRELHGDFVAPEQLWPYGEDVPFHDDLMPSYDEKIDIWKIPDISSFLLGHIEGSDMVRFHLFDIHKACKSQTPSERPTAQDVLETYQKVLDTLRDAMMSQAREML
Chain of UniProt P07205 (P07205 whole entry, looked up): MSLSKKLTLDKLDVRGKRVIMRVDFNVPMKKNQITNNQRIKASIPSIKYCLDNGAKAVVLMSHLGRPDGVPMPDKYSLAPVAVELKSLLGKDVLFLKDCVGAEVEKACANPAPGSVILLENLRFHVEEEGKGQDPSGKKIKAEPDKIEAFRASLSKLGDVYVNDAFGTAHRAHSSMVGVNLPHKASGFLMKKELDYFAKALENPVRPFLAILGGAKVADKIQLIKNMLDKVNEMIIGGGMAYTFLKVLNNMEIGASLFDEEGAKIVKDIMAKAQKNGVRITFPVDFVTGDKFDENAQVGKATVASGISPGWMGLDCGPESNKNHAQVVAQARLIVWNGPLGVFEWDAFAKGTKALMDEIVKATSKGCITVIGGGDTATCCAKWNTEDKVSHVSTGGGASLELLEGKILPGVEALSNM
Chain of UniProt O15530 (O15530 whole entry, looked up): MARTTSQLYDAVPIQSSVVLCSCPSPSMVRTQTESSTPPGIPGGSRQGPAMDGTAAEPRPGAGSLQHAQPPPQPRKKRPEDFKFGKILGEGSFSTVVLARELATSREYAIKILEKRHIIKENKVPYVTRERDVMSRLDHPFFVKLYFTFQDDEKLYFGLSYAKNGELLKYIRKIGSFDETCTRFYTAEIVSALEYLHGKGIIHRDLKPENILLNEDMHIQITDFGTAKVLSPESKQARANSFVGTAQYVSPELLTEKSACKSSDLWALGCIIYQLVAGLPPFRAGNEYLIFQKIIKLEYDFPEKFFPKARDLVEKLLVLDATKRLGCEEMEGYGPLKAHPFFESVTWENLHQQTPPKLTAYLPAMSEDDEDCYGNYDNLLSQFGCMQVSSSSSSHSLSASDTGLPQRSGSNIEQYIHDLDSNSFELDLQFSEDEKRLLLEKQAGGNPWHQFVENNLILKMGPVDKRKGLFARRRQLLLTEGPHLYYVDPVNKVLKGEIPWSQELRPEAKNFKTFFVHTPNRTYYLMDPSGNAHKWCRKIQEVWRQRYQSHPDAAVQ
Chain of UniProt O00329 (O00329 whole entry, looked up): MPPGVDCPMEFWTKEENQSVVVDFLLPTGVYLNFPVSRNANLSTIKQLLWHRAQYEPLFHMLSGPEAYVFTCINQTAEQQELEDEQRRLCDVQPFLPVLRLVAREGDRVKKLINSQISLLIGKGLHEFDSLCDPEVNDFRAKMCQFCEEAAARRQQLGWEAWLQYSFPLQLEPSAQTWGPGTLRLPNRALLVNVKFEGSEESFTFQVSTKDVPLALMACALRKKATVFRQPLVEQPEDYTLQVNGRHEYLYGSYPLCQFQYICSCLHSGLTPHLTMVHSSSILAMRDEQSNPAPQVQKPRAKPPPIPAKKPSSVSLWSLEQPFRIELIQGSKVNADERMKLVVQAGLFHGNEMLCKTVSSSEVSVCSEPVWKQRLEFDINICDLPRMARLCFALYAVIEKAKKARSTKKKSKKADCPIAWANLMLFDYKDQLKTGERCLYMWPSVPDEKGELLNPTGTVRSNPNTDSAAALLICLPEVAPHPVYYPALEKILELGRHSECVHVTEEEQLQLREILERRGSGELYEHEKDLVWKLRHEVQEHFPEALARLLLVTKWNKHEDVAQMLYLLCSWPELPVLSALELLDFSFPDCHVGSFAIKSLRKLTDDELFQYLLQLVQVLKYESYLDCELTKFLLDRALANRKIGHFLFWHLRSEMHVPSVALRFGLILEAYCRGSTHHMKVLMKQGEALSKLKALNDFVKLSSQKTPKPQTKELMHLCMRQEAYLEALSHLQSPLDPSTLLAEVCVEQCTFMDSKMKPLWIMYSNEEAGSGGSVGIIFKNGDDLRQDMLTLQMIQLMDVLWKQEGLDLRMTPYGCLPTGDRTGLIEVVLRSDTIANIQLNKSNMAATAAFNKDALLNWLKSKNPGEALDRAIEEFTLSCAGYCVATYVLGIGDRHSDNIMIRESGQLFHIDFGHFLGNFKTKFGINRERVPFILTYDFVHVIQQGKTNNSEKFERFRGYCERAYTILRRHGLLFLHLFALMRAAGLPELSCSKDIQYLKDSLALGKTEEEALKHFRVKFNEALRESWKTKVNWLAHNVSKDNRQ

Compound in the test: CN1C2=C(C3=C1C(=O)N(N=C3)CC4=CC(=CC=C4)N)SC(=C2)S(=O)C
Briefly: log2 fold change, soluble protein after heating vs DMSO (PISA); higher = thermal stabilisation; K562 cells, 10 uM, 30 min; active = over 0.2 and 3.5 SD of the protein, either way, in both replicates (recomputed). A digest of the protocol:
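Values are thermal stability changes relative to control samples and are taken from duplicates. They are stated as log2 fold changes. Before quantification by TMTpro 16plex LC-MS/MS with equalised channel sums, K562 cells at 2×10^6 cells/mL were treated with 10 μM compound for 30 min, heated in aliquots for 3 min across 48°C-58°C, pooled, extracted in PBS with 0.5% NP-40 at 4°C, and centrifuged at 21,000xg for 90 min to give the soluble supernatant.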
As for PKM isoform 2 (UniProt P14618), the log2 fold change was -0.184.

Take PDIK1L (UniProt Q8N165): the log2 fold change was 0.02.

For the target POLR2C (UniProt P19387), the log2 fold change is -0.04.

On to POLB (UniProt P06746), for which the log2 fold change was 0.016.

As to PPP2R5A (UniProt Q15172), the log2 fold change was -0.049.

Turning to POMK (UniProt Q9H5K3), the log2 fold change was 0.023.

PRKAG1 isoform 3 (UniProt P54619): the log2 fold change was -0.009.

As to PTGFRN (UniProt Q9P2B2), the log2 fold change was -0.104.

Turning to PGK2 (UniProt P07205), the log2 fold change was -0.059.

Turning to PIGH (UniProt Q14442), the log2 fold change is 0.115.

For PTP4A2 (UniProt Q12974), the log2 fold change is -0.003.

As to PNN (UniProt Q9H307), the log2 fold change is 0.067.

For PPP2R5B (UniProt Q15173), the log2 fold change was -0.05.

Consider PLIN2 (UniProt Q99541), for which the log2 fold change was 0.

With PNPLA4 (UniProt P41247), the log2 fold change was 0.126.

For POGZ (UniProt Q7Z3K3), the log2 fold change is 0.006.

Take PRMT3 (UniProt O60678): the log2 fold change was -0.008.

Regarding PEX16 isoform 2 (UniProt Q9Y5Y5), the log2 fold change was -0.127.

For the target PIK3CD (UniProt O00329), the log2 fold change is 0.

As to PPP1R12C (UniProt Q9BZL4), the log2 fold change was 0.013.

In the case of POLR2M (UniProt Q6EEV4), the log2 fold change is 0.105.

Take PSMB4 (UniProt P28070): the log2 fold change was 0.021.

Turning to PDPK1 (UniProt O15530), the log2 fold change was -0.008.
